# Measurements published in ChEMBL document CHEMBL3988442, “University of Dundee, Small-Polar-MMV Screening Library” (2021).
# Target: T1, Methionyl-tRNA synthetase, putative (Leishmania donovani (strain BPK282A1)) (UniProt E9BF75)
# T1 sequence (whole entry): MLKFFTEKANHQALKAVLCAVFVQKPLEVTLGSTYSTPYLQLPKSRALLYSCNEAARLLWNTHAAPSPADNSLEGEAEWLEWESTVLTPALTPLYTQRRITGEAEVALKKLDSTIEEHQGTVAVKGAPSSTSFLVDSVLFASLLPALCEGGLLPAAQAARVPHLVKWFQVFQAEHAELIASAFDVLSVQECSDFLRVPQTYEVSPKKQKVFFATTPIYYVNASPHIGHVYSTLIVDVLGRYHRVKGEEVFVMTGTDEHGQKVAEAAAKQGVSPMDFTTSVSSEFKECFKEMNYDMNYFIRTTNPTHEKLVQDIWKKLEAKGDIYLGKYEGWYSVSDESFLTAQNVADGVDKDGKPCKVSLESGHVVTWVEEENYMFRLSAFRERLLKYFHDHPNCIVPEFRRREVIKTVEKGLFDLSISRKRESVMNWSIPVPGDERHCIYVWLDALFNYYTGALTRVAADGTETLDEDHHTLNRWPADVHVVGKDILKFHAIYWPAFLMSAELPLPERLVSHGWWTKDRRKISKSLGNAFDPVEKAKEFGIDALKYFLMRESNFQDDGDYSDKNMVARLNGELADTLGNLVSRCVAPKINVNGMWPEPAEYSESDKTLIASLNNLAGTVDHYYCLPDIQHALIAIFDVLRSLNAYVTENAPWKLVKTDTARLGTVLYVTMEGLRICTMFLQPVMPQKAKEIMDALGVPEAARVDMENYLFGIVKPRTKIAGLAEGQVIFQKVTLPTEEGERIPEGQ
# Assay: Leishmania donovani Methionine tRNA synthetase (LdMetRS):v7. Dose response assay
# Format: functional
# Parameters: conc 80 nM, time 150 minutes
compound,measurement,setting,value
COc1ccc(-c2cc(C(F)(F)F)nc(N3CCCC3)n2)cc1,PXC50,MAX_EFFECT 5.85106383,< 4
same,PXC50,MAX_EFFECT 7.772020725,< 4
COCCNc1ccc2ncc(-c3ccc4onc(N)c4c3)n2n1,PXC50,MAX_EFFECT 3.125,< 4
same,PXC50,MAX_EFFECT 3.947368421,< 4
CC(C)(C)OC(=O)N1CCN(c2ccc3ccc(C(=O)NC4CCCC4)cn23)CC1,PXC50,MAX_EFFECT 20.86513995,< 4
same,PXC50,MAX_EFFECT 27.19298246,< 4
Fc1ccc(Nc2nc(-c3ccccn3)cs2)cc1,PXC50,MAX_EFFECT 22.79069767,< 4
same,PXC50,MAX_EFFECT 23.07692308,< 4
CN(C)CCNC(=O)c1ccc2ccc(N3CCN(S(C)(=O)=O)CC3)n2c1,PXC50,"BOTTOM 0.033, HILLSLOPE 2.605738827, MAX_EFFECT 55.98086124, TOP 56.52145989",4.84
same,PXC50,"BOTTOM -2.072944034, HILLSLOPE 2.61914663, MAX_EFFECT 60.32906764, TOP 62.06864911",4.75
CN(c1ncnc2sccc12)C1CCCN(c2cccnn2)C1 (stereo not given),PXC50,MAX_EFFECT 11.26760563,< 4
same,PXC50,MAX_EFFECT 18.33333333,< 4
NC(=O)C1CCN(c2cncc(-n3cccn3)n2)CC1,PXC50,MAX_EFFECT 1.936619718,< 4
same,PXC50,MAX_EFFECT 4.750593824,< 4
Nc1nc(CSc2ccccn2)nc2sc3c(c12)CCCCC3,PXC50,MAX_EFFECT 34.13333333,< 4
same,PXC50,MAX_EFFECT 39.15343915,< 4
CN(C)C(=O)C1CCN(c2cncc(-n3cccn3)n2)CC1,PXC50,MAX_EFFECT 5.700712589,< 4
same,PXC50,MAX_EFFECT 11.44366197,< 4
Cc1cc2c(N3CCC(C(N)=O)CC3)nc(-c3cccnc3)nc2s1,PXC50,MAX_EFFECT 10.38251366,< 4
same,PXC50,MAX_EFFECT 13.36898396,< 4
COc1cccc(-c2cc(C(F)(F)F)nc(N3CCCC3)n2)c1,PXC50,MAX_EFFECT 5.303030303,< 4
same,PXC50,MAX_EFFECT 7.142857143,< 4
Cc1nc(N2CCN(C3CCOCC3)CC2)c2ccsc2n1,PXC50,MAX_EFFECT 2.659574468,< 4
same,PXC50,MAX_EFFECT 4.663212435,< 4
Cc1sc2nc(CN3CCOCC3)nc(NCC3CCCO3)c2c1C (stereo not given),PXC50,MAX_EFFECT 9.836065574,< 4
same,PXC50,MAX_EFFECT 10.69518717,< 4
Cc1nc(N2CCN(c3ccccc3O)CC2)c2c3c(sc2n1)CCC3,PXC50,"BOTTOM -0.0879, HILLSLOPE 1.043556985, MAX_EFFECT 58.82352941, TOP 100.0",4.16
same,PXC50,"BOTTOM -4.305210646, HILLSLOPE 1.068745934, MAX_EFFECT 61.20218579, TOP 100.0",4.17
Cc1sc2nc(C(F)(F)F)nc(N3CCN(S(C)(=O)=O)CC3)c2c1C,PXC50,MAX_EFFECT 4.699738903,< 4
same,PXC50,MAX_EFFECT -2.872062663,< 4
CC(C)C[C@H](N)COc1ccccc1C(=O)c1ccccc1,PXC50,MAX_EFFECT 1.863354037,< 4
same,PXC50,MAX_EFFECT -0.213219616,< 4
Cc1sc2nc(C(F)(F)F)nc(N3CCCN(C)CC3)c2c1C,PXC50,MAX_EFFECT 3.916449086,< 4
same,PXC50,MAX_EFFECT 8.877284595,< 4
CN(C)C(=O)c1ccc2ccc(N3CCN(CC4CC4)CC3)n2c1,PXC50,MAX_EFFECT 43.08390023,< 4
same,PXC50,MAX_EFFECT 51.58878505,< 4
CCc1nc(NCCO)c2cc(CC)sc2n1,PXC50,MAX_EFFECT 6.532663317,< 4
same,PXC50,MAX_EFFECT 10.07371007,< 4
Cc1cc(C(F)(F)F)nc(NCCc2ccccc2)n1,PXC50,MAX_EFFECT 6.557377049,< 4
same,PXC50,MAX_EFFECT 10.16042781,< 4
CNc1nc(C)nc(N2CCc3cc(C(=O)NCc4ccc(-c5nccn5C)cc4Cl)ccc32)n1,PXC50,MAX_EFFECT 28.67132867,< 4
same,PXC50,MAX_EFFECT 30.23255814,< 4
O=c1cc(NCCCNCc2c[nH]c3ccc(Br)cc23)[nH]c2ccccc12,PXC50,"BOTTOM 0.0, HILLSLOPE 1.551467474, MAX_EFFECT 106.0606061, TOP 104.4534441",5.79
same,PXC50,"BOTTOM 0.546192845, HILLSLOPE 1.22385612, MAX_EFFECT 106.0465116, TOP 107.4209254",5.79
Cc1nc(NCCN2CCNC2=O)c2ccsc2n1,PXC50,MAX_EFFECT 8.533333333,< 4
same,PXC50,MAX_EFFECT 11.11111111,< 4
COc1ccc(-c2cc(C(F)(F)F)nc(N3CCCCC3)n2)cc1OC,PXC50,MAX_EFFECT 2.702702703,< 4
same,PXC50,MAX_EFFECT 3.015075377,< 4
CCc1nc(NCCCN(C)C)c2cc(C)sc2n1,PXC50,MAX_EFFECT 12.06030151,< 4
same,PXC50,MAX_EFFECT 14.98771499,< 4
Cc1ccc(-c2ncc(CNc3cnccc3CO)s2)o1,PXC50,MAX_EFFECT 7.511737089,< 4
same,PXC50,MAX_EFFECT 8.703703704,< 4
Cc1nnc(NCC2(c3ccccc3)CCC2)c(C#N)c1C,PXC50,MAX_EFFECT 19.71830986,< 4
same,PXC50,MAX_EFFECT 20.92592593,< 4
CCc1nc(N2CCCC(C)C2)c2c3c(sc2n1)CCC3 (stereo not given),PXC50,"BOTTOM 6.332749468, HILLSLOPE 1.241583482, MAX_EFFECT 50.25125628, TOP 77.91036355",4.17
same,PXC50,MAX_EFFECT 49.87714988,< 4
Cc1nnc(NCC2(c3ccccc3)CCOCC2)c(C#N)c1C,PXC50,MAX_EFFECT 7.981220657,< 4
same,PXC50,MAX_EFFECT 16.48148148,< 4
CS(=O)(=O)N1CCN(c2ccc3ccc(C(=O)NCCS(=O)(=O)N4CCOCC4)cn23)CC1,PXC50,"BOTTOM 0.75923045, HILLSLOPE 2.636958023, MAX_EFFECT 55.02392344, TOP 52.30756256",5
same,PXC50,"BOTTOM 6.938223691, HILLSLOPE 3.502169957, MAX_EFFECT 60.32906764, TOP 60.07357055",4.85
